The source of these data is PubChem BioAssay AID1568 (National Center for Advancing Translational Sciences (NCATS), 2009).

Inconclusive results are not listed. Entries that show only a call come without a potency. Active and inactive are the calls of the source. Calls come from the whole dose curve; as a rule, active = well fitted curve in the direction sought with a large enough effect; inconclusive = small, poorly fitted or top-dose-only effect, or effect the other way, or another doubt; inactive = no such curve, though single readings can be large or run the other way.

A short description of this test: Cell Viability Secondary Assay to Characterize qHTS Inhibitors of the Interaction of Thyroid Hormone Receptor and Steroid Receptor Coregulator 2. The note with it: cell viability counter-screen, qHTS titration; series mostly up to 29.9 µM. An excerpt: NIH Molecular Libraries Probe Production Network [MLPCN]
NIH Chemical Genomics Center [NCGC]
Assay Provider: R. Kip Guy, St. Jude Children's Research Hospital
Thyroid receptor (TR) regulates many homeostatic processes including basal metabolism, cardiovascular function, body weight, and lipid trafficking. TR modulators are potential therapeutics for obesity and hyperlipidemias but current thyroid analogs have undesirable side effects, particularly cardiac stimulation. This secondary assay characterized selected actives identified in the qHTS for Inhibitors of the Interaction of Thyroid Hormone Receptor and Steroid Receptor Coregulator 2. The human follicular thyroid carcinoma cell line WRO (kindly provided by Dr. M. D. Ringel) stably expresses TRbeta and a luciferase reporter gene fused to TR response element. The effect of compounds on the viability of these cells was assessed by measuring ATP levels. Compounds that reduce cell viability are likely cytotoxic.
NCGC Assay Protocol Summary:
Cells were maintained in RPMI 1640 culture medium supplemented with 10% heat-inactivated FBS, 0.33 mg/ml hygromycin, 0.33 mg/ml geneticin, 50 units/ml penicillin, 50 ug/ml streptomycin. Cells were harvested and resuspended at 330,000 cells/ml in assay medium (50% DMEM 50% F-12 medium without Phenol-Red (Cellgro #16-405-CV), L-glutamine, 10% heat inactivated and charcoal treated FBS, 100 uM non-essential amino acid, 50 units/ml penicillin, 50 ug/ml streptomycin). Cells were dispensed at 10,000 cells/30 ul/well into 384 well plates (Corning 3917) and incubated 12 h at 37 C and 5% CO2. Compounds and T3 (100nM final concentration) were added using a pin tool and plates were incubated 16 h incubation at 37 C and 5% CO2. Following incubation, plates were equilibrated at ambient temperature for 30 min, 20 ul of CellTiter-Glo (Promega) was added and luminescence was detected by an EnVision (PerkinElmer).
(In general: Quantitative high-throughput screening tests each substance at several concentrations.)
Consider `Cc1ccc2c(CC(=O)Nc3c(C(=O)c4ccc(F)cc4)oc4ccccc34)coc2c1C`, for which the Potency result is “inactive”.

Turning to `CCOc1cc(C(c2c(C)[nH][nH]c2=O)c2c(C)[nH][nH]c2=O)ccc1OC(=O)c1cccc([N+](=O)[O-])c1`, the Potency entry is “inactive”. With `CN1CCc2ccc3c4c2[C@]1(C)Cc1cccc(c1-4)OCO3` the figure was 8.91 µM (active). With `CC1(C)CC(=O)C(N=Nc2cccc(S(=O)(=O)N3CCOCC3)c2)=C(O)C1` the entry was “inactive”; with `CCOc1cc(C(c2c(C)[nH][nH]c2=O)c2c(C)[nH][nH]c2=O)ccc1OS(=O)(=O)c1ccc(C)cc1`, “inactive”.

In the case of `CC(NC(=O)Nc1ccc(O)cc1)(C(F)(F)F)C(F)(F)F`, the Potency result was “inactive”. With `O=C(O)[C@H]1CN(CCCP(=O)(O)O)CCN1` the entry was “inactive”. For `Cc1cccc(Cn2c(C(=O)OC(C)C)cc3c2ccn3C)c1`, the Potency result was “inactive”. To `Cc1cc2c(NC(=O)Nc3ccccc3)cccc2nn1` belongs “inactive”. On to `N/C(Cc1cccc2ccccc12)=N\OC(=O)c1cccs1`, for which the Potency result was “inactive”. To `CCCc1nc2c(=O)n(C)c(=O)nc-2n(C)n1` belongs 0.794 µM (active); to `C/C(=C\C(=O)c1ccccc1)Nc1ccc(O)cc1`, “inactive”. To `Nc1cccnc1Sc1cc(Cl)c(Cl)cc1Cl` belongs “inactive”. With `CCN(C(=O)C1CCCN(c2ncnc3onc(-c4ccc(F)cc4)c23)C1)c1ccccc1` (stereo not given) the entry was “inactive”; with `O=c1cc(C23CC4CC(CC(C4)C2)C3)[nH][nH]1`, “inactive”.

Turning to `COc1ccc(C(=O)/C=C/Nc2ccc(S(=O)(=O)Nc3ncccn3)cc2)cc1`, the Potency entry was “inactive”. To `CCOc1ccc(NC(=O)C(c2ccccn2)N(C(=O)CCl)c2ccc(F)cc2)cc1` (stereo not given) belongs “inactive”. With `Nc1cc(N)c(OCC(F)(F)F)cc1OCC(F)(F)F` the figure was 14.1 µM (active). Consider `COn1c2c(c3c4nonc4ccc31)CCCC2`, for which the Potency entry is “inactive”. To `CCC(NC(=O)Nc1ccc(O)cc1)(C(F)(F)F)C(F)(F)F` belongs “inactive”. With `CC(=O)NC1N=C(C)N(c2ccccc2)C1=O` (stereo not given) the entry was “inactive”.

For the compound `COc1ccc2c(c1)-c1nc(/N=C/c3c(O)ccc4ccccc34)sc1CC2`, the Potency entry is “inactive”.

For the compound `Cc1cccc(S(=O)(=O)c2cn(Cc3ccccc3)c3cc(N4CCC(C)CC4)c(F)cc3c2=O)c1`, the Potency result was “inactive”. With `Cc1cc(C)cc(OCC(=O)NCCc2nc3ccccc3[nH]2)c1` the entry was “inactive”; with `CCCCOc1ccc(C(=O)CCN2CCOCC2)cc1`, “inactive”. With `CC(=O)c1cccc(NC(=O)COC(=O)c2ccc(S(C)(=O)=O)c([N+](=O)[O-])c2)c1` the entry was “inactive”; with `Cn1c(-c2ccc(=O)[nH]c2)nc2ccccc21`, “inactive”; with `C=CCNC(=O)/C(C#N)=C\c1cc(Cl)c(OCC)c(OC)c1`, “inactive”. To `COc1ccc(C(=O)Oc2ccc(C(c3c(C)[nH][nH]c3=O)c3c(C)[nH][nH]c3=O)cc2OC)cc1` belongs “inactive”. As for `CCOc1ccc(C2=Cc3cc(OC)c(OC)cc3C(=C(Cl)Cl)O2)cc1`, the Potency entry is “inactive”.

With `O=C(/C=C/c1ccco1)NC(=S)Nc1cc(C(F)(F)F)ccc1N1CCOCC1`, the Potency result was “inactive”. For the compound `CN(C(=S)Nc1cccnc1)c1ccc(O)cc1`, the Potency result was “inactive”. Regarding `Oc1ccc2ccccc2c1/C=N/c1nccs1`, the Potency result is “inactive”. Turning to `Cc1[nH][nH]c(=O)c1C(c1ccc(-c2ccccc2C(=O)O)o1)c1c(C)[nH][nH]c1=O`, the Potency result was “inactive”.

In the case of `CCOC(=O)c1cnc2nc(NCc3ccc(OC)c(OC)c3)[nH]n2c1=O`, the Potency entry is “inactive”.

As for `COc1cc(NC(C)CCCN)c2ncccc2c1` (stereo not given), the Potency was 22.4 µM (active). With `Nc1c(C(=O)NCc2ccco2)c2nc3ccccc3nc2n1CCc1ccccc1` the entry was “inactive”; with `Cc1nnc(SCC(=O)Nc2ccc(N(C)C)cc2)[nH]c1=O`, “inactive”; with `Oc1ccc2ccccc2c1/C=N/c1nc2c(s1)CCCC2`, “inactive”. With `CN1c2ccccc2C(C)(C)C12C=Nc1c(cc(N3CCOCC3)c3ccccc13)O2` (stereo not given) the entry was “inactive”.
